This is a sample that favours compounds with a hit; in the whole collection about 5.7% have one here.
ssDAF12 agonist = S. stercoralis DAF-12 nuclear receptor activators, primary screen, cell-based, luminescence, HEK293, GRIP1 co-expression, lit1-tk-luc. Nuclear hormone receptor DAF-12 (Strongyloides stercoralis). AID 652126, 2013. 370,000 compounds, 1% hits. activation, % at 6.8 µM. HEK293 ssDAF-12/GRIP1 lit1-tk-luc reporter; % of 3 µM dafachronic acid response;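 active means activation above the mean over all tested compounds plus 3 SD, cut at about 0.9% in these data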;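 further: 0% = DMSO-only wells and 100% = 3 µM delta7-dafachronic acid wells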
AHR act = AHR activators, primary screen, cell-based, luminescence, luciferase reporter, human; AHR-responsive luciferase reporter cells; activation, % at 5 µM; 320,000 compounds, 2.5% hits; in the data active means activation above about 47%;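 further: 0% = vehicle wells and 100% = reference agonist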
DAX1 inh-1 = DAX1 (NR0B1) inhibitors on StAR promoter, primary screen, cell-based, luminescence, SF-1 (NR5A1), full-length DAX-1; 370,000 compounds, 1.1% hits; HEK293T StAR-luciferase reporter, SF-1/DAX-1 repression relief; AID 652010, 2013; inhibition, % at 6.8 µM;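 active means inhibition above the mean over all tested compounds plus 3 SD, cut at about 3.6% in these data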;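 further: 0% = DAX-1 cells with DMSO and 100% = cells lacking DAX-1 with DMSO; higher inhibition means more luminescence from relief of DAX-1 repression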
DAX1 inh-2 = DAX1 (NR0B1) inhibitors, primary screen, cell-based, HEK293, Gal4-DAX1, luciferase luminescence; inhibition, % at 6.75 µM; 340,000 compounds, 0.99% hits; HEK293 Gal4-DAX1 luciferase reporter; Nuclear receptor subfamily 0 group B member 1 (Homo sapiens), P51843;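 active means inhibition above the mean over all tested compounds plus 3 SD, cut at about 4.2% in these data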;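 further: 0% = DAX1-transfected cells with DMSO and 100% = empty-vector control cells with DMSO; inhibition shows as a rise in luminescence from relieved DAX1 repression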
hcDAF12 agonist = H. contortus DAF-12 nuclear receptor activators, primary screen, cell-based, luminescence, HEK293, lit1-tk-luc reporter. HEK293 hcDAF-12 lit1-tk-luc reporter; 0% DMSO, 100% Δ7-dafachronic acid. activation, % at 6.8 µM. 370,000 compounds, 1.4% hits;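 active means activation above the mean of all tested compounds plus 3 SD, cut at about 5.5% in these data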;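 further: 100% = response to 3 µM Δ7-dafachronic acid high control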
hgDAF-12 ag = H. glycines DAF-12 receptor agonists, primary screen, cell-based, luminescence, HEK293, GAL4 fusion, UAS-luciferase | Nuclear hormone receptor DAF-12 (Heterodera glycines), GAL4 fusion | HEK293 GAL4-hgDAF12 UAS-luciferase reporter, agonist luminescence; normalized to butyrate control | activation, % at 6.8 µM | 370,000 compounds, 1.8% hits | AID 687014, 2013;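 active means activation above a cutoff set at the mean of all screened compounds plus 3 SD, cut at about 10% in these data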;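 further: 0% = DMSO wells and 100% = sodium butyrate wells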
* = called active by the depositor; . = not tested or not shown.

SMILES	ssDAF12 agonist	AHR act	DAX1 inh-1	DAX1 inh-2	hcDAF12 agonist	hgDAF-12 ag
O=C1c2cccc3cccc(c23)C(=O)N1CCCN(C(=O)c1cccs1)c1cccc(F)c1	0	51*	0	0	2	1
O=C(CN(C(=O)CSc1nc2ccccc2o1)c1cccc(F)c1)NC1CCCCC1	-1	1	0	0	-2	0
COc1ccc(/[N+]([O-])=C/c2ccco2)cc1	0	1	2	3	2	10*
Cc1ccsc1C(=O)OCc1nnc(-c2ccccc2)o1	-1	7	4.0*	2	1	2
N#Cc1c(NC2CCCCC2)nc(-c2ccco2)c2c1CCCC2	.	8	.	0	.	.
NC(=O)CC(NC(=O)Cc1cccc2ccccc12)c1ccc(NCCN2CCCCC2)c([N+](=O)[O-])c1 (configuration not stated)	-1	1	1	0	-2	2
O=C(c1cccn2c(=O)c3cc(Cl)ccc3nc12)N1CCOCC1	-2	91*	1	0	-1	1
Cc1nc2cc(-c3ccccc3)nn2c(N)c1-c1ccccc1	-1	-7	1	0	0	-2
COCCn1c(C)cc(C(=O)COC(=O)C23CC4CC(CC(O)(C4)C2)C3)c1C	0	0	4.5*	4	5	8
Cc1ccc2nc(SCC(=O)Nc3ccc(C(N)=O)cc3)[nH]c2c1	0	25	0	0	-1	0
C/C(=N\NC(=O)COc1ccccc1-c1ccccc1)c1cccnc1	-2	4	-4	-1	-1	-8
COc1c2c(nc3occc13)C(CC=C(C)C)(OC)C(O)CC2 (configuration not stated)	-1	65*	0	1	0	-3
O=C(CS(=O)(=O)c1ccc(Cl)cc1)NCc1ccccc1	-1	-1	-2	0	-1	2
Cc1ccc(NC(=O)c2sc3nc4c(c(-c5ccco5)c3c2N)CCC4)cc1	-2	60*	-1	-1	-2	-1
O=C(CCC1CCCC1)Nc1cc(C(F)(F)F)ccc1N1CCOCC1	-1	0	0	0	0	0
CCCC(=O)Nc1ccc(C(=O)NN=C(C2CC2)C2CC2)cc1	-1	19	0	4.5*	-2	1
COc1ccc(C)cc1NC(=O)c1ccc(OC(F)F)cc1	-1	70*	0	1	5	1
Cc1cc(Cl)ccc1NC(=O)c1ccc2c(c1)OCO2	-1	-1	1	3	1	10
CCOC(=O)C(NS(=O)(=O)c1ccccc1)(C(F)(F)F)P(=O)(OC(C)C)OC(C)C (configuration not stated)	-1	0	1	1	-2	1
CN1CCN(C(=O)/C=C/c2ccc3c(c2)OCO3)CC1	-1	23	0	-1	3	0
O=C(Cc1cccs1)Nc1ccc(F)cc1F	0	0	0	2	-1	0
O=C(O)C/C(=C\c1ccc(Cl)cc1)c1nc2ccccc2o1	-1	4	0	.	2	3
CCOC(=O)COc1ccccc1C1Nc2ccccc2C(=O)N1c1cccc(Cl)c1 (configuration not stated)	-1	5	3	1	2	12*
CCOc1cc(/C=N/NC(=O)c2cccs2)cc([N+](=O)[O-])c1O	0	.	2	1	2	12*
CC(=O)Nc1ccc(-c2cc(C(=O)O)c3cc4ccccc4cc3n2)cc1	1.8*	.	0	1	5.9*	3
SMILES	ssDAF12 agonist	AHR act	DAX1 inh-1	DAX1 inh-2	hcDAF12 agonist	hgDAF-12 ag
Clc1ccc(Cc2nnc(-c3ccccc3Br)o2)cc1	-1	-5	1	0	-2	3
Fc1cccc(CSc2nnc3c(n2)[nH]c2ccccc23)c1	-2	4	-1	-2	0	-1
Nc1ccc2ccccc2c1N=Nc1ccccc1	1.3*	.	1	1	4	4
CC(C)OCc1c(C(=O)Nc2nccs2)oc2ccccc12	0	57*	-2	-1	3	2
Cc1cccc(CCNC(=O)C2CCCN(c3cnccn3)C2)c1 (configuration not stated)	-1	73*	-1	-1	-3	-2
COc1ccc(CNC(=O)c2cc(C)nn2-c2ccccc2)cc1	-1	6	0	6.7*	0	-2
CCn1nnnc1SCC(=O)NCc1cccs1	-1	0	0	0	1	1
O=C(Cc1ccccc1[N+](=O)[O-])NCc1ccc(Cl)cc1Cl	1	7	3	1	4	12*
Cc1ccc(CN2CCCCC2C(=O)Nc2ccc(Oc3cccnc3)cc2)o1 (configuration not stated)	-1	8	-3	0	-1	-1
CCN(CC)CCNC(=O)c1cc2c(-c3ccc(Cl)cc3)nn(C)c2s1	0	53*	2	2	9.7*	3
Cc1ccccc1Cn1nnc(-c2cccc(C(=O)O)c2)n1	-1	4	3	-2	4	12*
Cn1c2c(c(=O)n(C)c1=O)C(c1ccccc1Cl)CC(=O)N2 (configuration not stated)	-1	1	0	1	5.8*	-2
COc1ccc(Cc2c(-c3ccccc3)nc3ccc(Br)cn23)c(C)c1	0	.	1	.	1	13*
O=C(NCCc1ccccc1F)C1C(=O)Nc2ccccc2C(=O)N1C1CCCCC1 (configuration not stated)	-1	.	0	.	0	1
COc1ccc(-c2sc3ccccc3c2C#CCCO)cc1	-1	33	-1	-1	-1	1
Cn1c(=O)c2[nH]c(-c3ccccc3O)nc2n(C)c1=O	.	41	.	.	.	.
Cc1cc(C)n(-c2nc3ccccc3s2)n1	-1	4	0	0	-1	6
CCc1nc2sc(C)c(C)c2c(=O)n1CCO	-1	-2	0	0	-2	0

High-throughput results deposited in PubChem by The Scripps Research Institute Molecular Screening Center.
